Records with an inconclusive call do not appear. Entries that show only a call come without a potency. Calls of active or inactive are those of the source. The call rests on the fitted dose curve; in most records, active means well fitted curve in the direction sought with a large enough effect; inconclusive means small, poorly fitted or top-dose-only effect, or another doubt; inactive means no such curve, though single readings can be large; an effect the other way counts as inactive or inconclusive.

This passage reports Potency and outcome results from PubChem BioAssay (NCATS).

Assay [1] concerns the target Arylsulfatase A (Homo sapiens) (UniProt P15289). As to the kind of experiment: qHTS screen for enhancers of Arylsulfatase A (ASA1): LOPAC Validation Assay (AID 720538). Further: potency means the concentration at half of the fitted maximal effect. The procedure, abridged: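 First, ASA-I179S fibroblasts from an MLD patient adhered for 6 hrs. Next, compounds were added for 48h. Then pNCS substrate (0.5mM final) with lysis buffer reacted 14h at room temperature before NaOH stop and fluorescence measurement.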
In general terms: In qHTS, concentration-response curves come from the screen itself.

A short description of assay [2]: qHTS for compounds that reverse cellular toxicity of Amyloid beta (A-beta) peptide in yeast: LOPAC Validation Assay (AID 720559). In short, it runs like this: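 Activity is expressed relative to DMSO and an equimolar ferric chloride/clioquinol mix. Compounds were pinned into medium with A-beta-expressing yeast, grown 48 hr at 30 C, then read by absorbance at 600 nm.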

A short description of assay [3]: qHTS for Activators of Parkin Expression: LOPAC Validation Assay (NLuc Reporter) (AID 720572). In short, it runs like this: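 Parkin promoter-driven FLuc/NLuc neuronal reporter cells; 24 h plating, 7-pt dose response, 24 h at 37 C/5% CO2; FLuc then NanoLuc reagent, 10 min each, luminescence; DMSO/positive control normalized.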
The nature of assay [4]: qHTS for Activators of Parkin Expression: LOPAC Validation Assay (FLuc Reporter) (AID 720573). In short, it runs like this:
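A neuronal cell line harbouring FLuc and NLuc reporters behind the Parkin promoter was exposed to compounds for 24 h. Firefly luciferase signal, measured after 10 min with detection reagent, was scaled to DMSO and positive-control wells.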

Chain of Arylsulfatase A (Homo sapiens) (P15289 whole entry, looked up): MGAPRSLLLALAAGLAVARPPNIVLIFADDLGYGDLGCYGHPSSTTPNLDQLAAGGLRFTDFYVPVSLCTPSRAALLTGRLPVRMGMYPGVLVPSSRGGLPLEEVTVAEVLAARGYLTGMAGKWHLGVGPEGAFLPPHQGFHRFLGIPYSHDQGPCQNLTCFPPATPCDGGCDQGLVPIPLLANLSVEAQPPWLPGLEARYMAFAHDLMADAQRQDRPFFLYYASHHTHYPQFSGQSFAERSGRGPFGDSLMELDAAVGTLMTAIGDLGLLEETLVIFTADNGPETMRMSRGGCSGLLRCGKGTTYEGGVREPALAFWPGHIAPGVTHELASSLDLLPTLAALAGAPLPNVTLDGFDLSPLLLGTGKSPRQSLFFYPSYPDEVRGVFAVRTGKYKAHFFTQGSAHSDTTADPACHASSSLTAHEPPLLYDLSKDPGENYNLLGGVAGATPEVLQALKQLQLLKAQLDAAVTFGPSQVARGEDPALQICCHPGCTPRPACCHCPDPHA

In the case of `Nc1ccc2c3c(cccc13)C(=O)NC2=O`, the Potency in assay [1] was 4.26 µM (active). Also, the compound was called inactive in assay [2]. Also, the Potency result in assay [3] and in assay [4] was “inactive” in each case.
As to `COc1cc(CC(=O)O)ccc1O`, the Potency entry in assay [1], in assay [3] and in assay [4] was “inactive” throughout. For the same compound, the compound was classed as inactive in assay [2].
For the compound `N#Cc1cc2nc(O)c(O)nc2cc1[N+](=O)[O-]`, the Potency entry in assay [1], in assay [3] and in assay [4] was “inactive” in each case. For the same compound, the outcome in assay [2] was inactive.
For `O[Si](CCCN1CCCCC1)(c1ccc(F)cc1)C1CCCCC1` (stereo not drawn), the Potency entry in assay [1], in assay [3] and in assay [4] was “inactive” each time. Moreover, in assay [2], the result was inactive.
Consider `Nc1ncnc2c1ncn2C1CCCO1` (stereo not drawn), for which, in assay [1], the Potency was 2.69 µM (active). The call in assay [2] was inactive. Further, the Potency result in assay [3] and in assay [4] was “inactive” in each case.
Take `CCN1C(=O)C=CC1=O`: the Potency result in assay [1], in assay [3] and in assay [4] was “inactive” in each case. The outcome in assay [2] was inactive.
For the compound `NCCC1CCCC(CCN)N1` (stereo not drawn), the Potency result in assay [1], in assay [3] and in assay [4] was “inactive” in each case. In addition, in assay [2], the call was inactive.
Take `NC1C=CC=C(C(=O)O)C1` (stereo not drawn): the Potency entry in assay [1], in assay [3] and in assay [4] was “inactive” in each case. The outcome in assay [2] was inactive.
For the compound `O=C1C2C=CC=CC2=NC(=S)N1CCN1CCC(=C(c2ccc(F)cc2)c2ccc(F)cc2)CC1` (stereo not drawn), the Potency result in assay [1], in assay [3] and in assay [4] was “inactive” throughout. Moreover, the outcome in assay [2] was inactive.
For the compound `O=c1cc(-c2ccccc2F)[nH]c2cc3c(cc12)OCO3`, the Potency entry in assay [1], in assay [3] and in assay [4] was “inactive” throughout. For the same compound, the result in assay [2] was inactive.
Take `O=C(OCCN1CCOCC1)C1(c2ccccc2)CCCCC1`: the Potency entry in assay [1], in assay [3] and in assay [4] was “inactive” each time. Also, in assay [2], the call was inactive.
As to `[N-]=[N+]=Nc1ccc(C(=O)CSC[C@H](NC(=O)CC[C@H](N)C(=O)O)C(=O)NCC(=O)O)cc1`, the Potency result in assay [1], in assay [3] and in assay [4] was “inactive” throughout. Further, the compound was called inactive in assay [2].
`C[C@H]1CC2C3CCC4=CC(=O)C=C[C@]4(C)[C@@]3(Cl)[C@@H](O)C[C@]2(C)[C@@]1(O)C(=O)CO` (stereo partly drawn): the Potency entry in assay [1], in assay [3] and in assay [4] was “inactive” in each case. Besides, the call in assay [2] was inactive.
Regarding `COc1ccccc1N1CCN(CCCNc2c(C)c(=O)n(C)c(=O)n2C)CC1`, the Potency entry in assay [1], in assay [3] and in assay [4] was “inactive” throughout. The call in assay [2] was inactive.
As to `O=c1[nH]ccc2c(O)cccc12`, the Potency entry in assay [1], in assay [3] and in assay [4] was “inactive” in each case. For the same compound, in assay [2], the result was inactive.
On to `CCN(CC)CCCCCCCCOC(=O)c1cc(OC)c(OC)c(OC)c1`, for which the Potency entry in assay [1], in assay [3] and in assay [4] was “inactive” in each case. Further, the outcome in assay [2] was inactive.
On to `CN1C2CCC1CC(OC(c1ccccc1)c1ccccc1)C2` (stereo not drawn), for which the Potency entry in assay [1], in assay [3] and in assay [4] was “inactive” each time. Also, in assay [2], the outcome was inactive.
As to `CC(N)=O`, the Potency entry in assay [1], in assay [3] and in assay [4] was “inactive” in each case. Further, the compound was called inactive in assay [2].
In the case of `CCCCCCCCCCCCCCC[C@H](O)[C@H](N)CO`, the Potency entry in assay [1], in assay [3] and in assay [4] was “inactive” each time. Further, the compound was classed as inactive in assay [2].
For the compound `C[C@@]1(C2CCCC2)Cc2cc(OCC(=O)O)c(Cl)c(Cl)c2C1=O`, the Potency entry in assay [1], in assay [3] and in assay [4] was “inactive” throughout. For the same compound, the outcome in assay [2] was inactive.
Regarding `Cn1c(=O)c2[nH]c(C3CCCC3)nc2n(C)c1=O`, the Potency result in assay [1], in assay [3] and in assay [4] was “inactive” each time. For the same compound, in assay [2], the call was inactive.
On to `NCCCNCCCCNCCCN`, for which the Potency result in assay [1], in assay [3] and in assay [4] was “inactive” each time. The compound was called inactive in assay [2].
As to `N=C(N)c1ccc(OCCCCCOc2ccc(C(=N)N)cc2)cc1` (tested in a mixture with another compound), the Potency entry in assay [1], in assay [3] and in assay [4] was “inactive” in each case. Further, the outcome in assay [2] was inactive.
As for `CCC1(O)CC2CN(CCc3c([nH]c4ccccc34)[C@@](C(=O)OC)(c3cc4c(cc3OC)N(C)C3[C@]45CCN4CC=C[C@@](CC)([C@@H](OC(C)=O)[C@]3(O)C(=O)OC)[C@H]45)C2)C1` (stereo partly drawn), the Potency result in assay [1], in assay [3] and in assay [4] was “inactive” throughout. For the same compound, the result in assay [2] was inactive.
As for `CO/N=C(\C(=O)N[C@@H]1C(=O)N2C(C(=O)O)=C(CSc3nc(=O)c(O)nn3C)CSC12)c1csc(N)n1` (stereo partly drawn), the Potency entry in assay [1], in assay [3] and in assay [4] was “inactive” throughout. Further, the call in assay [2] was inactive.
Turning to `C=C1C(=O)O[C@@H]2[C@H]3O[C@]3(C)CCC=C(C)CC[C@@H]12`, the Potency entry in assay [1], in assay [3] and in assay [4] was “inactive” each time. The call in assay [2] was inactive.
As to `C=CCN1CCc2c(cc(O)c(O)c2Br)[C@@H](c2ccccc2)C1`, the Potency result in assay [1], in assay [3] and in assay [4] was “inactive” in each case. Moreover, the call in assay [2] was inactive.
Regarding `CCCCCCN(CCCCCC)C(=O)Cc1c(-c2ccc(F)cc2)[nH]c2ccccc12`, the Potency result in assay [1], in assay [3] and in assay [4] was “inactive” each time. In assay [2], the compound was called inactive.
As for `Cc1cccc(C)c1OCC(N)C(C)C` (stereo not drawn), the Potency entry in assay [1], in assay [3] and in assay [4] was “inactive” in each case. The outcome in assay [2] was inactive.
With `CC(=O)N[C@@H](Cc1c[nH]c2ccccc12)C(=O)OCc1cc(C(F)(F)F)cc(C(F)(F)F)c1`, the Potency result in assay [1], in assay [3] and in assay [4] was “inactive” throughout. Moreover, the result in assay [2] was inactive.
In the case of `N=C(N)SCCN`, the Potency result in assay [1], in assay [3] and in assay [4] was “inactive” each time. In assay [2], the compound was called inactive.
For `C=CCNc1ncnc2ccc(Br)cc12`, the Potency result in assay [1], in assay [3] and in assay [4] was “inactive” in each case. For the same compound, the compound was classed as inactive in assay [2].
As for `NC1(C(=O)O)CCc2cc(C(=O)O)ccc21` (stereo not drawn), the Potency result in assay [1], in assay [3] and in assay [4] was “inactive” each time. Also, the compound was called inactive in assay [2].
For `CC(=O)NNC(=O)N1Cc2ccccc2Oc2ccc(Cl)cc21`, the Potency entry in assay [1], in assay [3] and in assay [4] was “inactive” throughout. Moreover, in assay [2], the compound was classed as inactive.
Take `NC1(C(=O)O)CC1`: the Potency entry in assay [1], in assay [3] and in assay [4] was “inactive” throughout. Further, the compound was classed as inactive in assay [2].
`NC/C=C\C(=O)O`: the Potency result in assay [1], in assay [3] and in assay [4] was “inactive” throughout. Besides, the outcome in assay [2] was inactive.
As for `N#C/C(=C\c1ccc(O)c(O)c1)C(=O)NCCCNC(=O)/C(C#N)=C/c1ccc(O)c(O)c1`, the Potency entry in assay [1], in assay [3] and in assay [4] was “inactive” throughout. Besides, in assay [2], the compound was called inactive.
